Source: PubChem (Broad Institute)
C diff HTS – blocks growth of Clostridium difficile; Clostridium difficile clinical isolate growth, OD600, 24 h; active compounds read low; growth activity, negative = inhibition, % at 16 µg/mL (by protocol); 86,000 tested, 0.25% active; AID 1259249;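 active means mean growth activity at or below -80% and every replicate also at or below -80%; inconclusive means mean at or below -80% but some replicate above -80%; inactive means mean growth activity above -80%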;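 further: 0% = DMSO wells and -100% = levofloxacin 16 µg/mL wells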
Pf Dd2 inh – inhibitors of Plasmodium falciparum Dd2 growth; activity change, % at 10 µM; 94,000 tested, 2.3% active; P. falciparum Dd2 growth, SYBR Green, 72 h; active compounds read low; in the data active means activity change below about -80%; inconclusive means no clear call, values can overlap the other calls
T cruzi growth-1 – blocks T. cruzi growth in NIH3T3 culture | T. cruzi beta-gal in NIH3T3, GalScreen luminescence, 90 h | inhibition, % at 8.34 µM | 77,000 tested, 5.9% active;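 active means mean inhibition above about 93%, with at least 55% of replicates each passing it, limit read from the data, passing the limit was not always enough; inconclusive means only one of those two conditions holds; inactive means neither condition holds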
T cruzi growth-2 – Trypanosoma cruzi proliferation inhibition | shares compounds with T cruzi growth-1 | T. cruzi beta-gal in NIH3T3, GalScreen luminescence, 90 h | inhibition, % at 8.35 µM | 5,600 tested, 72% active;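 active means mean replicate inhibition above about 95% and at least 55% of replicates individually reaching it, limit read from the data; inconclusive means only one of the two criteria is met; inactive means neither criterion is met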
T cruzi growth-3 – blocks T. cruzi growth in NIH3T3 host cells. shares compounds with T cruzi growth-1. T. cruzi beta-gal in NIH3T3, GalScreen luminescence, 90 h. inhibition, % at 2.09 µM. 5,600 tested, 21% active. AID 651740;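 active means mean inhibition above about 95%, with at least 55% of replicates also reaching it, limit read from the data; inconclusive means meets just one of the two conditions; inactive means meets neither condition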;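 further: plate controls were neutral control median for no effect and positive control median for full effect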
NIH3T3 tox – cytotoxicity in mouse NIH/3T3 fibroblasts; cytotoxicity (signal decrease), % at 8.35 µM; AID 651742; NIH/3T3 viability, CellTiter-Glo ATP luminescence, 90 h; 5,600 tested, 14% active; shares compounds with T cruzi growth-1;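 active means mean signal decrease across replicates above about 35% based on untreated-well scatter, with enough replicates individually passing, limit read from the data; inconclusive means no rule stated though some were filed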;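 further: 0% = median of neutral control wells and 100% = median of positive control wells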
NIH3T3 tox 2 – cytotoxicity in mouse NIH/3T3 fibroblasts; AID 651744; shares compounds with T cruzi growth-1; NIH/3T3 viability, CellTiter-Glo ATP luminescence, 90 h; inhibition, % at 24.9 µM; 5,600 tested, 56% active;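 active means mean loss of cell viability signal at or above a set limit, and enough replicates individually reaching it; inconclusive means meets only the mean limit or only the replicate share; inactive means meets neither condition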;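 further: 0% = median of neutral control wells and 100% = median of positive control wells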
Active calls of the source: *; ? = inconclusive; nt = no result given. Compounds with a hit are over-represented: about 6.7% of the library has one in this group of screens.

SMILES | C diff HTS | Pf Dd2 inh | T cruzi growth-1 | T cruzi growth-2 | T cruzi growth-3 | NIH3T3 tox | NIH3T3 tox 2
CCC(=O)N1CC[C@@H]2[C@H]1c1cc(C#Cc3ccc(F)cc3)ccc1N[C@@H]2CO | -16 | -21 | 51 | nt | nt | nt | nt
C[C@H]1CN([C@@H](C)CO)S(=O)(=O)c2ccc(C#Cc3ccccc3)cc2O[C@@H]1CN(C)C(=O)Cc1ccccn1 | -10 | -78 | 105* | 105* | 35 | 21 | 51*
O=C(C[C@H]1C[C@H]2c3cc(NC(=O)C4CCC4)ccc3O[C@H]2[C@H](CO)O1)NCc1ccc2c(c1)OCO2 | 0 | -3 | -21 | nt | nt | nt | nt
Cc1ccc(S(=O)(=O)Nc2ccc3c(c2)C(=O)N([C@@H](C)CO)C[C@H](C)[C@@H](CN(C)Cc2ccc(-c4ccccc4)cc2)O3)cc1 | 33 | -3 | ? | 103* | 95 | 22 | 87*
COc1ccc(S(=O)(=O)N2C[C@@H](O)COC[C@H]3O[C@@H](CC(=O)NCCCN4CCOCC4)CC[C@@H]32)cc1 | nt | 9 | 12 | nt | nt | nt | nt
C[C@H](CO)N1C[C@H](C)[C@H](CN(C)C(=O)Nc2ccc(F)cc2)OCCCC[C@H](C)Oc2ccc(NC(=O)Nc3ccccc3)cc2C1=O | 0 | 15 | 123* | 107* | 50 | 6 | 1
CNC[C@@H]1Oc2cc(C#CC(C)(C)O)ccc2S(=O)(=O)N([C@@H](C)CO)C[C@H]1C | -2 | -11 | 20 | nt | nt | nt | nt
CNC[C@H]1Oc2ccc(NC(=O)Nc3c(C)noc3C)cc2C(=O)N([C@H](C)CO)C[C@H]1C | 1 | 19 | -35 | nt | nt | nt | nt
COc1ccc(NC(=O)N(C)C[C@@H]2Oc3c(NS(=O)(=O)c4cn(C)cn4)cccc3C(=O)N([C@@H](C)CO)C[C@@H]2C)cc1 | -2 | -6 | 36 | nt | nt | nt | nt
O=C(NCC[C@H]1CC[C@@H](NS(=O)(=O)c2ccc(F)cc2)[C@@H](CO)O1)Nc1ccc(F)cc1 | 6 | -11 | nt | nt | nt | nt | nt
C[C@H](O)C#Cc1ccc2c(c1)O[C@H](CN(C)Cc1ccncc1)[C@@H](C)CN([C@H](C)CO)S2(=O)=O | 3 | -38 | 57 | nt | nt | nt | nt
CCCC#Cc1ccc2c(c1)O[C@@H](CN(C)Cc1ccccn1)[C@@H](C)CN([C@H](C)CO)S2(=O)=O | -6 | nt | ? | 96* | 50 | ? | -21
C[C@H](CO)N1C[C@H](C)[C@H](CN(C)C(=O)Nc2ccc(-c3ccccc3)cc2)OCc2ccccc2-c2ccccc2C1=O | -6 | -67 | nt | nt | nt | nt | nt
COCC#Cc1ccc2c(c1)O[C@@H](CN(C)CC1CC1)[C@@H](C)CN([C@H](C)CO)S2(=O)=O | -3 | -26 | nt | nt | nt | nt | nt
C[C@H](CO)N1C[C@H](C)[C@H](CN(C)S(=O)(=O)c2cccc(F)c2)Oc2cc(Br)ccc2S1(=O)=O | 19 | 8 | 117* | 106* | 66 | 4 | 49*
C[C@@H]1CN([C@H](C)CO)C(=O)c2cc(NS(=O)(=O)c3ccccc3)ccc2O[C@@H](C)CCCCO[C@H]1CN(C)S(=O)(=O)c1ccc(F)cc1 | 3 | -28 | 72 | nt | nt | nt | nt
COc1ccc(CN(C)C[C@@H]2OCCCC[C@H](C)Oc3ccc(NS(=O)(=O)c4ccc(Cl)cc4)cc3C(=O)N([C@H](C)CO)C[C@H]2C)cc1 | 16 | -57 | ? | 97* | 110* | 31 | 103*
O=C(C[C@H]1CC[C@@H](NC(=O)Nc2ccc3c(c2)OCO3)[C@@H](CO)O1)NCc1ccc(F)cc1 | 5 | 7 | 19 | nt | nt | nt | nt
Cc1cc(C(=O)Nc2cccc3c2O[C@@H](CN(C)Cc2ccc(C(=O)O)cc2)[C@@H](C)CN([C@H](C)CO)C3=O)n(C)n1 | -1 | 9 | nt | nt | nt | nt | nt
C[C@@H]1CCCCO[C@@H](CN(C)Cc2ccc(Cl)c(Cl)c2)[C@@H](C)CN([C@@H](C)CO)C(=O)c2cc(NC(=O)Nc3cccc4ccccc34)ccc2O1 | 8 | -32 | 124* | 96* | 103* | -3 | -2
CCCNC(=O)N1[C@H](CO)[C@@H](c2ccc(-c3ccccc3F)cc2)[C@@H]1C#N | 1 | -16 | 56 | nt | nt | nt | nt
C[C@@H]1CN([C@H](C)CO)C(=O)c2cc(NS(=O)(=O)c3cccs3)ccc2O[C@@H]1CN(C)Cc1ccc(-c2ccccc2)cc1 | 14 | -1 | 93* | -4 | -33 | 7 | -11
N#C[C@@H]1[C@@H](c2ccc(C3=CCCCC3)cc2)[C@H](CO)N1C(=O)c1ccccn1 | 3 | 9 | 67 | nt | nt | nt | nt
COc1ccc(NC(=O)N(C)C[C@@H]2Oc3ccc(NC(=O)NC4CCCCC4)cc3CC(=O)N([C@H](C)CO)C[C@H]2C)cc1 | 1 | 12 | -5 | nt | nt | nt | nt
O=C(Cc1ccccc1)N1CC[C@@H]2[C@@H](CO)Nc3ccc(-c4ccccc4F)cc3[C@@H]21 | -1 | 25 | 88 | nt | nt | nt | nt
SMILES | C diff HTS | Pf Dd2 inh | T cruzi growth-1 | T cruzi growth-2 | T cruzi growth-3 | NIH3T3 tox | NIH3T3 tox 2
COc1ccc(S(=O)(=O)Nc2ccc3c(c2)C(=O)N([C@@H](C)CO)C[C@@H](C)[C@H](CN(C)S(=O)(=O)c2cccs2)OCCCC[C@@H](C)O3)cc1 | 3 | 10 | 85 | nt | nt | nt | nt
CO[C@H]1CN(C)C(=O)c2ccc(NC(=O)Cc3ccccc3)cc2OC[C@@H](C)N(C)C[C@@H]1C | 0 | 3 | -67 | nt | nt | nt | nt
COc1ccc(S(=O)(=O)Nc2ccc3c(c2)C(=O)N([C@@H](C)CO)C[C@H](C)[C@H](CN(C)C(=O)Nc2ccc(C(F)(F)F)cc2)OCCCC[C@H](C)O3)cc1 | 11 | -56 | 71 | nt | nt | nt | nt
CCCNC(=O)N1C[C@@H](C)[C@H](OC)CN(C)C(=O)c2ccc(NS(C)(=O)=O)cc2OC[C@H]1C | nt | 13 | -12 | nt | nt | nt | nt
Cc1cccc(S(=O)(=O)N2CCCCN3[C@H](CO)[C@@H](c4ccc(-c5ccccc5)cc4)[C@@H]3C2)c1 | -6 | -57 | 105* | 99* | 64 | 26 | 11
COCC#Cc1ccc2c(c1)O[C@@H](CN(C)C(=O)c1ccccc1F)[C@H](C)CN([C@H](C)CO)S2(=O)=O | 4 | -62 | -121 | nt | nt | nt | nt
C[C@@H]1CN([C@@H](C)CO)C(=O)Cc2cc(NC(=O)C3CCCCC3)ccc2O[C@@H]1CN(C)Cc1ccc(Cl)c(Cl)c1 | -1 | -7 | 84 | nt | nt | nt | nt
C[C@H]1CN([C@@H](C)CO)C(=O)c2cc(C#CC3CCCCC3)cnc2O[C@H]1CN(C)S(=O)(=O)c1cccc(F)c1 | 7 | -12 | nt | nt | nt | nt | nt
C[C@@H]1CN([C@@H](C)CO)C(=O)c2ccccc2-c2ccccc2CO[C@H]1CN(C)S(=O)(=O)c1ccc(F)cc1 | nt | 28 | 18 | nt | nt | nt | nt
